SMILES strings stand for the structures. Inconclusive results are not listed. The source made the active and inactive calls. The calls were made as follows: active = hit-call score of the fitted dose curve at least 0.9, where 1 is the maximum; inconclusive = response in the unintended direction; inactive = score below 0.9.

Cellular tumor antigen p53 (Homo sapiens), sequence (P04637 whole entry, looked up): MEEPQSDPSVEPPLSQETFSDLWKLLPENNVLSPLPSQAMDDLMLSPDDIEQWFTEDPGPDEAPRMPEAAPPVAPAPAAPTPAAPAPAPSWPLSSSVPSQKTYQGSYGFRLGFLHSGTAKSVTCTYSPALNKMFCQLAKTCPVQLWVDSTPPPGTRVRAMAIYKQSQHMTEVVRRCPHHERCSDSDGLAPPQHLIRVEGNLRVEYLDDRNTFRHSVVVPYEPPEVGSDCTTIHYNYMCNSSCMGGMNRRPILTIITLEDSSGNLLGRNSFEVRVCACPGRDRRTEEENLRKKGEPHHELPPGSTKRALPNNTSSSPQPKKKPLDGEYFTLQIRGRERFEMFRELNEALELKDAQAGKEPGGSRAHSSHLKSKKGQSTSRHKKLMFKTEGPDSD

This test concerns the target Cellular tumor antigen p53 (Homo sapiens) (UniProt P04637). The experiment in a line: TOX21_p53_BLA_p3_ratio: Tox21 HCT-116 p53 Agonism Beta-lactamase Assay, Ratio, Phase 3 (AID 2283596). A digest of the protocol: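 HCT116 p53-bla cells (4000/well) given compound in DMSO (217-fold dilution) after 5 h, incubated 16 h at 37C. CCF4-AM substrate 2 h at room temperature; 460/530 nm emission ratio, gain fitted against DMSO.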
With `CCCCCC/C=C/C(=O)OC`, the result was inactive.

For `BrC(Br)C(Br)Br`, the outcome was inactive.

For `CNc1c2c(nn1C)CCCC2`, the result was inactive.

On to `CN1CCN(C2=Nc3cc(F)ccc3Cc3ccccc32)CC1`, for which the result was inactive.

With `C[C@H]1NCc2cc(-c3ccc4c(=O)c(C(=O)O)cn(C5CC5)c4c3OC(F)F)ccc21`, the outcome was inactive.

As to `C[N+]1(C)CCN(CC(O)(c2ccccc2)C2CCCCC2)CC1` (stereo not drawn), the outcome was inactive.

Regarding `NS(=O)(=O)c1ccccc1Cl`, the result was inactive.

In the case of `O=C1CCN(c2ccccc2)N1`, the outcome was inactive.

For `O=C(CCN1CCN(CCO)CC1)N1c2ccccc2Sc2ccc(C(F)(F)F)cc21`, the result was inactive.

For the compound `CO/N=C(\C(=O)N[C@@H]1C(=O)N2C(C(=O)O)=C(CSc3nc(C)c(CC(=O)O)s3)CS[C@H]12)c1csc(N)n1`, the outcome was inactive.

As to `Nc1ccc(C(=O)O)c(O)c1`, the result was inactive.

As to `CC(C)(C)C(=O)OCOP(=O)(COCCn1cnc2c(N)ncnc21)OCOC(=O)C(C)(C)C`, the result was inactive.

For `Cl.Cl.N.N.[Cl-].[Cl-].[Pt+2]`, the outcome was inactive.

Take `CC(C)(O/N=C(\C(=O)N[C@@H]1C(=O)N2C(C(=O)[O-])=C(C[n+]3ccccc3)CS[C@H]12)c1csc(N)n1)C(=O)O`: the result was inactive.

As to `CC1(C)OC[C@@H](COC(=O)CCc2ccc(OC[C@@H](O)CNCCNC(=O)N3CCOCC3)cc2)O1`, the result was inactive.

As to `Cc1nc2ccccc2s1`, the result was inactive.

Take `CCOC(=O)c1ccc(OC(=O)CCCCCN=C(N)N)cc1`: the result was inactive.

Regarding `CC[C@H]1OC(=O)C[C@@H](O)[C@H](C)[C@@H](O[C@@H]2O[C@H](C)[C@@H](O)[C@H](N(C)C)[C@H]2O)[C@@H](CCN2C[C@H](C)C[C@H](C)C2)C[C@@H](C)C(=O)/C=C/C(C)=C/[C@@H]1CO[C@@H]1O[C@H](C)[C@@H](O)[C@@H](OC)[C@H]1OC`, the result was inactive.

The values above are taken from PubChem BioAssay (EPA / NIEHS).
